Results on 21 molecules are retold here after PubChem BioAssay (NCATS).

Records with an inconclusive call do not appear. Activity calls are given as the source filed them. Unless noted, the call rests on the fitted dose curve; in most records, active means well fitted curve in the direction sought with a large enough effect; inconclusive means small, poorly fitted or top-dose-only effect, or another doubt; inactive means no such curve, though single readings can be large; an effect the other way counts as inactive or inconclusive.

Assay [1] in a line: qHTS assay for small molecule disruptors of the mitochondrial membrane potential - 1 hr assay (AID 651754; calls by dose curve; further: on the % scale 0 is the no-effect control and ±100 the full control effect; nearly all actives have a fitted effect of over 35% in size). The method, boiled down:
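HepG2 cells, attached overnight, were exposed to compound for 1 hr at 37C, then stained 30 min with a potentiometric dye. Ratio of red aggregate (590nm) to green monomer (535nm) fluorescence reports membrane potential; collapse shifts signal toward green.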
In general terms: In qHTS, concentration-response curves come from the screen itself.

Assay [2] is described as follows: qHTS assay for small molecule disruptors of the mitochondrial membrane potential - 5 hr assay (AID 651755; calls by dose curve; further: on the % scale 0 is the no-effect control and ±100 the full control effect; nearly all actives have a fitted effect of over 40% in size). In short, it runs like this:
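HepG2 cells (2,000/well), attached overnight, exposed to compound 5 hr at 37C, then Mito-MPS dye 30 min. Fluorescence read for monomers (490/535 nm) and aggregates (540/590 nm).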

Assay [3] can be described thus: qHTS assay to identify small molecules that stimulate interleukin-8 (IL-8) secretion (AID 651758; active means well fitted activation curve with a large enough effect in the signal ratio; the % refers to the signal ratio; further: 0% is about no effect). In short, it runs like this:
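THP-1 cells (2000/well) exposed to compound 16 h at 37 C; secreted IL-8 then detected by HTRF with cryptate- and XL665-labelled anti-IL-8 antibody pair after 1-3 h at room temperature.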

Assay [4] is described as follows: Cytotoxicity counterscreen for NFkB agonists and antagonists (AID 624476;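 further: cells exposed to compound for 48 hours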; further: potency means the concentration at half of the fitted maximal effect). (In general: Counterscreens check selectivity or assay interference.)
Assay [5] in a line: qHTS Assay for Identification of Small Molecule Agonists for NFkB Signaling Pathway. (AID 624478). Further: 0% is about no effect. The method, boiled down:
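NFkB-bla ME-180 cells carry a beta-lactamase reporter. They received compound plus TNF alpha at 10 pM final (its EC50) for 5 h at 37 C. Reporter activity was read as 460/530 nm emission ratio after 2 h LiveBLAzer substrate loading.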

Assay [6] can be described thus: qHTS Assay for Identification of Small Molecule Antagonists for NFkB Signaling Pathway. (AID 624479; calls by dose curve;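 further: pathway stimulated with TNF alpha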; further: potency means the concentration at half of the fitted maximal effect).
Assay [7] in a line: Cell Proliferation Assay against the TMD8 Cell Line (AID 651645).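 Further: cells exposed to compound for 48 h before reading.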 The conditions noted are these: TMD8 DLBCL cell line proliferation/viability; at 46.1 µM (top of the series) unless noted. The method, boiled down:
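500 TMD8 cells/well, RPMI + Glutamax, no phenol red, 5% FBS; cpd added immediately; 48 h, 37C, 5% CO2; CellTiter-Glo, luminescence. Controls: DMSO = 100%, bortezomib 9.2 uM final = 0%.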

Assay [8] can be described thus: Cell Proliferation Assay against the HBL1 Cell Line (AID 651646).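 Further: cells exposed to compound for 48 h before reading.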 The conditions noted are these: HBL1 DLBCL cells; at 46.1 µM (top of the series) unless noted. In short, it runs like this:
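HBL1 ABC DLBCL cells, 500/well in RPMI with 5% FBS, treated for 48 h at 37C. Viability read by CellTiter-Glo luminescence, normalized to DMSO as 100% and 9.2 uM bortezomib as 0%.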

The nature of assay [9]: Cell Proliferation Assay against the TMD8 Cell Line (Caspase readout at 16 hrs) (AID 651712). Further: potency means the concentration at half of the fitted maximal effect. In short, it runs like this: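 TMD8 cells in RPMI with 5% FBS were treated with compound for 16 h at 37 C, then caspase 3/7 activation was read by Caspase-Glo luminescence. Percent activity was scaled to DMSO (0%) and 9.2 uM bortezomib final (100%).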
Assay [10] can be described thus: Cell Proliferation Assay against the TMD8 Cell Line (Caspase readout at 8 hrs) (AID 651713).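 Further: 0% = DMSO and 100% = 9.2 µM bortezomib caspase signal.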 In short, it runs like this: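 TMD8 cells in RPMI plus 5% FBS were treated with compound for 8 h at 37C. Caspase 3/7 activation was read by Caspase-Glo luminescence. Percent activity was scaled from DMSO (0%) to 9.2 uM bortezomib final (100%).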
For assay [11], the target named is Tyrosine-protein kinase Yes (Homo sapiens) (UniProt P07947). Nature of the assay: qHTS for small molecule inhibitors of Yes1 kinase: Primary Screen (AID 686947). Further: nearly all actives have a fitted effect of over 60% in size. Further: potency means the concentration at half of the fitted maximal effect. The method, boiled down:
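Yes1 (4 nM) preincubated 20 min with compound, then 60 min room-temperature reaction with 0.1 mM ATP and 0.3 mg/mL poly(E4Y) in pH 7.5 Tris, 10 mM MgCl2. ADP measured by ADP-Glo luminescence, normalised to enzyme/no-enzyme controls.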

Assay [12] can be described thus: qHTS for small molecule inhibitors of Yes1 kinase: Counter Assay (AID 686950).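 Further: no kinase present so only ADP-Glo detection of a fixed ADP amount is tested; luminescence from ADP-Glo reporting ADP in a fixed ATP and ADP mixture; 0% = DMSO wells with ATP plus ADP and -100% = ATP-only wells without ADP.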 The method, boiled down: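 Enzyme-free detection counter-screen: compounds preincubated 20 min in buffer, then 0.08 mM ATP plus 0.02 mM ADP added for 60 min at room temperature; ADP-Glo luminescence. Buffer 50 mM Tris pH 7.5, 10 mM MgCl2, 150 mM NaCl; normalized to ATP+ADP and ATP-only controls.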

Tyrosine-protein kinase Yes (Homo sapiens), sequence (P07947 whole entry, looked up): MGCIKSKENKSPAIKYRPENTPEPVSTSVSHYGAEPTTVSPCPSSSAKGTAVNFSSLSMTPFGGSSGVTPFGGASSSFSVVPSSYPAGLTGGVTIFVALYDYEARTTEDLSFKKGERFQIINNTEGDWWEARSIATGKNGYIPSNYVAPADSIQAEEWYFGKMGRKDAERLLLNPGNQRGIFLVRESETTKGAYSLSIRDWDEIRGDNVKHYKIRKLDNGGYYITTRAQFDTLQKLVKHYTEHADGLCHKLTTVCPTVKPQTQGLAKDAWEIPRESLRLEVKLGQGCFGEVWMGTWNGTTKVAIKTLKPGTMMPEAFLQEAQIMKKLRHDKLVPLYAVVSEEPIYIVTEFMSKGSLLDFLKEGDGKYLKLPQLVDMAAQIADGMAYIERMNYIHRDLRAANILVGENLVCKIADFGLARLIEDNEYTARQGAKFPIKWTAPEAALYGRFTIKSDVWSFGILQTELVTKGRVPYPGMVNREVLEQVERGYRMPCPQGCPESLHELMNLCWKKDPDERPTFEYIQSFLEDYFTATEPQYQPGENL

Regarding `CC(=O)Oc1ccccc1C(=O)O`, the call in assay [1] and in assay [2] was inactive.
On to `NS(=O)(=O)c1cc2c(cc1Cl)NC=NS2(=O)=O`, for which the outcome in assay [1], in [2] and in assay [3] was inactive.
In the case of `CCCC(CCC)C(=O)O`, the molecule was called inactive in assay [3].
Take `Cc1cnc(Nc2ccc(OCCN3CCCC3)cc2)nc1Nc1cccc(S(=O)(=O)NC(C)(C)C)c1`: the Potency result in [4], in [6], in assay [9], in [10] and in assay [11] was “inactive” in each case. The molecule was called inactive in [5] and in assay [12]. Besides, the viability (% of control) in assay [7] turned out to be 90.7%. For the same molecule, the viability, percent of control in assay [8] is 65.3%.
As for `CCn1c(-c2nonc2N)nc2cnc(Oc3cccc(NC(=O)c4ccc(OCCN5CCOCC5)cc4)c3)cc21`, the Potency result in assay [4], in assay [10] and in assay [11] was “inactive” in each case. The result in assay [5] and in [12] was inactive. Besides, the Potency in assay [6] is 4.73 µM (active). Further, the viability (% of control) in assay [7] came to 19.6%. Also, the viability, percent of control in assay [8] was 36.3%.
Regarding `COc1cc2c(cc1OC)CN(CCc1ccc(NC(=O)c3cccc4c(=O)c5cccc(OC)c5[nH]c34)cc1)CC2`, the Potency entry in assay [4], in [6], in assay [9], in [10] and in assay [11] was “inactive” in each case. Moreover, the outcome in assay [5] and in [12] was inactive. For the same molecule, in [7], the viability (% of control) was 56%. In assay [8], the viability, percent of control was 0.316%.
As for `CCc1cc(Nc2nccc(-c3c(-c4ccc(OC)c(C(=O)Nc5c(F)cccc5F)c4)nc4ccccn34)n2)c(OC)cc1N1CCC(N2CCN(S(C)(=O)=O)CC2)CC1`, the Potency result in assay [4], in [6], in assay [9] and in assay [10] was “inactive” each time. Moreover, the call in assay [5] and in assay [12] was inactive. For the same molecule, in assay [7], the viability (% of control) was determined as 78.7%. In addition, in assay [8], the viability, percent of control is 87.3%.
Turning to `CNC(=O)c1ccc(C)c(-n2c(C)cc(OCc3ccc(F)cc3F)c(Br)c2=O)c1`, the Potency result in assay [4], in [6], in assay [10] and in assay [11] was “inactive” in each case. The molecule was classed as inactive in assay [5] and in [12]. In addition, the viability (% of control) in assay [7] worked out at 53%. Besides, the viability, percent of control in assay [8] amounted to 44.5%.
Turning to `C[C@H](NC(=O)Cc1cc(F)cc(F)c1)C(=O)N[C@@H]1C(=O)N(C)c2ccccc2-c2ccccc21`, the Potency entry in [4], in assay [6], in [9], in assay [10] and in [11] was “inactive” throughout. Besides, the result in assay [5] and in [12] was inactive. In assay [7], the viability (% of control) was 86.6%. Besides, in assay [8], the viability, percent of control stood at 87.3%.
For the molecule `CCOC(=O)N[C@@H]1CC[C@@H]2[C@@H](C1)C[C@H]1C(=O)O[C@H](C)[C@H]1[C@@H]2C=Cc1ccc(-c2cccc(F)c2)cn1`, the Potency result in assay [4], in assay [6], in assay [10] and in [11] was “inactive” in each case. For the same molecule, the call in [5] and in assay [12] was inactive. In addition, the viability (% of control) in [7] was 42.8%.
For `Cc1n[nH]c(C)c1Cc1sc2c(c1C(=O)N1C[C@H](O)CO1)c(=O)n(C)c(=O)n2CC(C)C`, the Potency result in assay [4], in assay [6], in assay [9], in assay [10] and in assay [11] was “inactive” in each case. Further, the result in [5] and in assay [12] was inactive. Further, in assay [7], the viability (% of control) is 68.3%. Also, the viability, percent of control in [8] stood at 76%.
As for `Cc1c(CN2CCN(C(=O)C(C)C)CC2)sc2c(N3CCOCC3)nc(-c3cnc(N)nc3)nc12`, the values for the Potency in assay [4] and in assay [11] were 0.148 µM (active) and 244 nM (active), respectively. Moreover, the call in assay [5] and in [12] was inactive. Further, the Potency entry in assay [6] was “inactive”. Also, the viability (% of control) in assay [7] turned out to be 3.51%. For the same molecule, the viability, percent of control in [8] worked out at 45.6%.
Take `N#Cc1ccc(C(c2ccc(C#N)cc2)n2cncn2)cc1`: the Potency result in assay [4], in assay [6], in [9], in assay [10] and in assay [11] was “inactive” each time. In addition, the outcome in assay [5] and in assay [12] was inactive. Further, the viability (% of control) in [7] was 71.5%. For the same molecule, the viability, percent of control in [8] amounted to 110%.
`COCC(=O)NCC=Cc1ccc2ncnc(Nc3ccc(Oc4ccc(C)nc4)c(C)c3)c2c1`: the Potency in [4] was 26.4 µM (active); in assay [6], 10.6 µM (active); in assay [11], 5470 nM (active). For the same molecule, the molecule was called inactive in assay [5] and in [12]. Besides, in assay [7], the viability (% of control) came to 28.1%. For the same molecule, in assay [8], the viability, percent of control was determined as 41.4%. Also, in [9], the Potency entry was “inactive”.
For `Cn1cnc2c(F)c(Nc3ccc(Br)cc3Cl)c(C(=O)NOCCO)cc21`, the Potency result in assay [4], in assay [6], in assay [10] and in [11] was “inactive” throughout. The call in assay [5] and in assay [12] was inactive. For the same molecule, the viability (% of control) in assay [7] amounted to 79.9%. In [8], the viability, percent of control came out at 76.1%.
As for `CNCc1ccc(-c2[nH]c3cc(F)cc4c3c2CCNC4=O)cc1`, in [4], the Potency entry is “inactive”. Further, the result in assay [5] and in [12] was inactive. Also, the Potency is 21.1 µM (active) in assay [6] and 308 nM (active) in [11]. For the same molecule, the viability (% of control) in [7] came out at 79.6%. Moreover, the viability, percent of control in [8] was determined as 73.9%.
On to `CS(=O)(=O)c1cccc(CNc2nc(Nc3ccc4c(c3)CCC(=O)N4)ncc2C(F)(F)F)c1`, for which the Potency result in [4], in [6], in [9] and in [10] was “inactive” each time. Besides, the outcome in assay [5] and in assay [12] was inactive. The viability, percent of control in [8] amounted to 120%. Also, the Potency in assay [11] was 972 nM (active).
Take `CCC(=O)N[C@H]1CC[C@H](C(=O)N(C)c2ccc(-c3nc4ccccc4o3)cc2)C1`: the Potency result in assay [4], in assay [6], in [9] and in assay [10] was “inactive” each time. In addition, the molecule was called inactive in assay [5] and in assay [12]. Besides, in assay [7], the viability (% of control) worked out at 77.3%. Moreover, the viability, percent of control in assay [8] worked out at 74.7%.
Consider `CCN(c1ccccc1)c1cc(NC)[n+](C)c(C)n1`, for which the Potency result in [4], in assay [6], in [9], in assay [10] and in [11] was “inactive” throughout. In addition, the molecule was classed as inactive in [5] and in assay [12]. For the same molecule, in assay [7], the viability (% of control) came out at 99.5%. Further, the viability, percent of control in assay [8] is 87.8%.
With `COc1ccc(-c2oc3cc(OC)ccc3c2C(=O)c2ccc(C#N)cc2)cc1`, the Potency entry in assay [4], in assay [6], in assay [9], in assay [10] and in assay [11] was “inactive” throughout. Besides, the molecule was classed as inactive in assay [5] and in [12]. Besides, in assay [7], the viability (% of control) came to 52.2%. Besides, the viability, percent of control in [8] was 76%.
For the molecule `Cc1ccnc(NS(=O)(=O)c2ccc(NC(=O)Nc3ccc(S(=O)(=O)Nc4nccc(C)n4)cc3)cc2)n1`, the Potency entry in [4] and in assay [10] was “inactive” each time. The outcome in assay [5] and in [12] was inactive. Moreover, the figures for the Potency in assay [6] and in assay [9] were 16.8 µM (active) and 23.5 µM (active), respectively. The viability (% of control) in assay [7] was 48.6%.
